Results reported in PubChem BioAssay (EPA / NIEHS).
Inconclusive results are not listed. Calls of active or inactive are those of the source. How the source made its calls: active means hit-call score of the fitted dose curve at least 0.9, where 1 is the maximum; inconclusive means response in the unintended direction; inactive means score below 0.9.

Biological target: human Beta-secretase (BACE), BACE1 (gene 23621) (UniProt P56817)
Assay: NVS_ENZ_hBACE: NovaScreen (NVS) Enzymatic Assay for human Beta-secretase (BACE) (AID 2283140);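 further: hits are inhibitors that reduce fluorescent substrate signal versus DMSO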
Method: NVS_ENZ_hBACE is a biochemical, single-readout assay that uses extracted gene-proteins from SF9 in a cell-free assay. Measurements were taken 1 hour after chemical dosing in a 96-well plate.NVS_ENZ_hBACE is one of one assay component(s) measured or calculated from the NVS_ENZ_hBACE assay. It is designed to make measurements of enzyme activity, a form of enzyme reporter, as detected with fluorescence intensity signals by Fluorescence technology.Data from the assay component NVS_ENZ_hBACE was analyzed into 1 assay endpoint. This assay endpoint, NVS_ENZ_hBACE, was analyzed in the positive analysis fitting direction relative to DMSO as the negative control and baseline of activity. Using a type of enzyme reporter, loss-of-signal activity can be used to understand changes in the enzymatic activity as they relate to the gene BACE1. Furthermore, this assay endpoint can be referred to as a primary readout, because […]. To generalize the intended target to other relatable targets, this assay endpoint is annotated to the protease intended target family, where the subfamily is aspartate protease.
Binding assays used specific radioligands (tritiated, iodinated) with non-radioactive competitive displacement ligands in agonist or antagonist protocols (as indicated) and various reference compounds and inhibitors to titrate specific binding to receptors and transporters. Most enzyme assays (CYPs, kinases, phosphatases, proteases, HDACs) used recombinant protein and specific substrates (fluorescence mostly, some colorimetric and radioactive) and inhibitors, followed by a biochemical separation of substrate and product. All assays for the biochemical HTS were initially run in duplicate at a single concentration (10 uM for CYP450 assays and 25 uM for all others). […] Each assay was run with positive and negative controls, and concurrent controls on every plate. The follow-up (secondary) screen tested active chemical-pairs in concentration series, as well as a few additional assays not tested in the primary screen, some selected negative inactives, and several cases re-run in the concentration series for confirmatory purposes.

human Beta-secretase (BACE), BACE1 (gene 23621), sequence (P56817 whole entry, looked up): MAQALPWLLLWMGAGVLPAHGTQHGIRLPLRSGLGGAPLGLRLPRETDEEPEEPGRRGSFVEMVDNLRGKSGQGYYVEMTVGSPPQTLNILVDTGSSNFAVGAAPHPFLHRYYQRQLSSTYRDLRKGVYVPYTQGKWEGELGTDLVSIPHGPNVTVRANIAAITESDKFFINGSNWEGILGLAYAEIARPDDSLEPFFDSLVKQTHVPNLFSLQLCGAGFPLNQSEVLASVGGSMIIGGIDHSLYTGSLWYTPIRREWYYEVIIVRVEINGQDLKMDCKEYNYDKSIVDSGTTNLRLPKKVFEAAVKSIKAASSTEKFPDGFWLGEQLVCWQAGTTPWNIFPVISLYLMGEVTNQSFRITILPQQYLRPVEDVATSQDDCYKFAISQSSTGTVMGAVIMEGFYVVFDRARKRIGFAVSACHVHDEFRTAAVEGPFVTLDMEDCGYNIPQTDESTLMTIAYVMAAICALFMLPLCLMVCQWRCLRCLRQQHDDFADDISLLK

SMILES | AC50 | outcome
CCCCCOC(=O)COc1cc(N2C(=O)C3=C(CCCC3)C2=O)c(F)cc1Cl | 3.5 µM (active) | –
S=C([S-])NCCNC(=S)[S-].[Mn+2] | 17.6 µM (active) | –
Oc1ccc(C(c2ccc(O)cc2)C(Cl)(Cl)Cl)cc1 | 4.96 µM (active) | –
C[C@]12CC[C@@H]3c4ccc(O)cc4C[C@@H](CCCCCCCCCS(=O)CCCC(F)(F)C(F)(F)F)[C@H]3[C@@H]1CC[C@@H]2O (stereo partly specified) | – | inactive
CC1(C)C(C=C(Cl)Cl)C1C(=O)OCc1cccc(Oc2ccccc2)c1 (stereo unspecified) | 40.2 µM (active) | –
CCCCOC(=O)[C@@H](C)Oc1ccc(Oc2ccc(C(F)(F)F)cn2)cc1 | – | inactive
S=C(S)NCCNC(=S)S.[Mn+2].[S-]C([S-])=NCCN=C([S-])[S-].[Zn+2] | 9.11 µM (active) | –
O=C(c1ccc(O)cc1O)c1ccc(O)cc1O | – | inactive
N[C@@H](Cc1cc(I)c(Oc2ccc(O)c(I)c2)c(I)c1)C(=O)O | 25.9 µM (active) | –
CCCCCCC(C)OC(=O)COc1nc(F)c(Cl)c(N)c1Cl (stereo unspecified) | 3.29 µM (active) | –
CCCCOC(=O)C(C)Oc1ccc(Oc2ccc(C(F)(F)F)cn2)cc1 (stereo unspecified) | 25 µM (active) | –
